Results on 14 compounds are retold here after PubChem BioAssay (NCATS).

Structures are written as SMILES. Inconclusive results are not listed. Activity calls are given as the source filed them. The call rests on the fitted dose curve; in most records, active means well fitted curve in the direction sought with a large enough effect; inconclusive means small, poorly fitted or top-dose-only effect, or another doubt; inactive means no such curve, though single readings can be large; an effect the other way counts as inactive or inconclusive.

A short description of test [1]: qHTS of pediatric cancer cell lines to identify multiple opportunities for drug repurposing: Primary screen for U-2 OS cells (AID 1347096). Further: nearly all actives have a fitted effect of over 50% in size. The essentials: (§1)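 Viability after 48 h compound treatment at 37C, 500-1,000 cells/well, read as ATP luminescence with CellTiter-Glo. Primary screens used 11-point (MIPE, 0.78 nM-46 µM) or 8-point (NPC, 0.59 nM-46 µM) final concentrations; follow-up screens used 11-point dilutions.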
Background: Quantitative high-throughput screening tests each substance at several concentrations.

Test [2] can be described thus: qHTS of pediatric cancer cell lines to identify multiple opportunities for drug repurposing: Primary screen for Saos-2 cells (AID 1347097). Further: nearly all actives have a fitted effect of over 40% in size. The essentials: (§2)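 500-1,000 cells/well; 5 h pre-incubation 37 °C/5% CO2; compound pinned; 48 h; CellTiter-Glo, 15 min RT; luminescence. MIPE 11-pt from 0.78 nM, NPC 8-pt from 0.59 nM final. Bortezomib 2.3 µM final as positive control.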

Test [3] in a line: qHTS of pediatric cancer cell lines to identify multiple opportunities for drug repurposing: Primary screen for SK-N-SH cells (AID 1347098). Further: nearly all actives have a fitted effect of over 65% in size. The essentials:
(§3)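 Cells (500-1,000/well) rested 5 h, then received compounds for 48 h; metabolically active cells were measured by CellTiter-Glo luminescence. Final concentrations spanned up to 46 µM (MIPE, 11-point) or 0.59 nM-46 µM (NPC, 8-point) in primary screens, 11-point in follow-ups.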

Test [4] is described as follows: qHTS of pediatric cancer cell lines to identify multiple opportunities for drug repurposing: Primary screen for NB1643 cells (AID 1347099). Further: nearly all actives have a fitted effect of over 50% in size. The essentials:
as §2

Test [5] can be described thus: qHTS of pediatric cancer cell lines to identify multiple opportunities for drug repurposing: Primary screen for LAN-5 cells (AID 1347100). The method in brief:
as §1

Test [6] is described as follows: qHTS of pediatric cancer cell lines to identify multiple opportunities for drug repurposing: Primary screen for BT-12 cells (AID 1347101). Further: nearly all actives have a fitted effect of over 25% in size. The essentials: as §3
The nature of test [7]: qHTS of pediatric cancer cell lines to identify multiple opportunities for drug repurposing: Primary screen for Rh18 cells (AID 1347102). Further: nearly all actives have a fitted effect of over 65% in size. The essentials: as §1
Test [8] can be described thus: qHTS of pediatric cancer cell lines to identify multiple opportunities for drug repurposing: Primary screen for OHS-50 cells (AID 1347103). Further: nearly all actives have a fitted effect of over 40% in size. The essentials:
as §3

A short description of test [9]: qHTS of pediatric cancer cell lines to identify multiple opportunities for drug repurposing: Primary screen for RD cells (AID 1347104). Further: nearly all actives have a fitted effect of over 55% in size. The method in brief: as §2
The nature of test [10]: qHTS of pediatric cancer cell lines to identify multiple opportunities for drug repurposing: Primary screen for MG 63 (6-TG R) cells (AID 1347105). Further: nearly all actives have a fitted effect of over 50% in size. The method in brief: as §2
Potency means the concentration at half of the fitted maximal effect.

Regarding `Cc1nc(Nc2n[nH]c3c2CN(C(=O)N[C@H](CN(C)C)c2ccccc2)C3(C)C)c2sccc2n1`, the Potency in test [1] is 9.35 µM (active); in test [2] it was 1.66 µM (active); in [3], 17.1 µM (active); in [4] it was 0.935 µM (active); in [5], 0.418 µM (active); in test [6], 2.43 µM (active). Moreover, the figures for the Potency in test [7], in test [8] and in [9] were 1.32 µM (active), 0.0032 µM (active) and 2.96 µM (active), respectively.

As for `Nc1ncnc2c1c(-c1cnc3[nH]ccc3c1)nn2C1CCCC1`, the Potency in test [1] was 2.35 µM (active); in test [2] it was 0.935 µM (active); in test [3], 2.15 µM (active); in test [4] it was 5.9 µM (active); in [5] it was 1.05 µM (active); in test [6], 1.37 µM (active). The Potency was 0.526 µM (active) in [7], 0.0685 µM (active) in [8] and 1.87 µM (active) in [9].

As to `Clc1cccc(-c2nnnn2Cc2cccnc2)c1Cl`, the Potency entry in test [1], in [2], in [3], in test [4], in test [5] and in test [6] was “inactive” throughout. The Potency result in [7], in test [8], in test [9] and in [10] was “inactive” each time.

For `CN1CCN(c2ccc3nc(-c4c(N)c5c(F)cccc5[nH]c4=O)[nH]c3c2)CC1`, the Potency in test [1] was 18.7 µM (active); in [2] it was 5.9 µM (active); in test [3], 15.2 µM (active); in test [4], 16.6 µM (active); in [5] it was 4.69 µM (active); in test [6], 17.2 µM (active). Moreover, the results for the Potency in [7], in test [8] and in test [9] were 20.9 µM (active), 1.72 µM (active) and 18.7 µM (active), respectively. Besides, the Potency entry in [10] was “inactive”.

`Cn1cncc1[C@@](N)(c1ccc(Cl)cc1)c1ccc2c(c1)c(-c1cccc(Cl)c1)cc(=O)n2C`: the Potency in [1] is 18.7 µM (active); in test [2], 18.7 µM (active); in test [3] it was 8.57 µM (active); in [4], 18.7 µM (active); in [5] it was 5.9 µM (active); in test [6] it was 21.7 µM (active). Besides, the Potency in test [7] is 16.6 µM (active); in test [8], 7.69 µM (active); in test [9] it was 16.6 µM (active).

Consider `CC(C)(C)OC(=O)Nc1ccc(-c2cc(C(=O)NCCCCCCC(=O)NO)no2)cc1`, for which the Potency in [1] is 4.69 µM (active); in [2], 2.35 µM (active); in test [3] it was 6.81 µM (active); in test [4] it was 1.18 µM (active); in [5], 1.66 µM (active); in test [6] it was 17.2 µM (active). Further, the Potency in test [7] was 2.35 µM (active); in [8], 4.32 µM (active); in [9] it was 5.26 µM (active). In [10], the Potency entry was “inactive”.

With `O=C(O)CO.[NH2-].[NH2-].[Pt+2]`, the Potency result in [1], in test [2], in test [3], in test [4], in test [5] and in test [6] was “inactive” throughout. The Potency result in test [7], in test [8], in [9] and in [10] was “inactive” in each case.

As to `CN(C)CC=CC(=O)Nc1cc2c(Nc3ccc(F)c(Cl)c3)ncnc2cc1O[C@H]1CCOC1`, the Potency in test [1] was 18.7 µM (active); in test [2], 10.5 µM (active); in [3], 24.1 µM (active); in test [4], 0.296 µM (active); in test [5], 7.43 µM (active); in test [6], 21.7 µM (active). In addition, the Potency in test [7] is 14.8 µM (active); in [8], 3.06 µM (active); in [9] it was 5.9 µM (active).

Take `COCCOc1ccc2c(c1)ncn2-c1ccc2cccc(N3CCC(N)CC3)c2n1`: the Potency was 18.7 µM (active) in [1]; 18.7 µM (active) in test [2]; 21.5 µM (active) in test [3]; 23.5 µM (active) in test [4]; 9.35 µM (active) in [5]; 27.3 µM (active) in test [6]. Moreover, the Potency in test [7] is 26.4 µM (active); in test [8], 19.3 µM (active); in test [9], 29.6 µM (active).

Regarding `CC(=O)SC[C@@H](C)C(=O)N1CCC[C@H]1C(=O)N[C@@H](Cc1ccccc1)C(=O)O`, the Potency result in [1], in [2], in [3], in test [4], in [5] and in [6] was “inactive” each time. The Potency entry in [7], in test [8], in test [9] and in test [10] was “inactive” each time.

Consider `O=C(CCCCCCNC(=O)c1cnc(N(c2ccccc2)c2ccccc2)nc1)NO`, for which, in [1], the Potency result was “inactive”. Also, the Potency is 11.8 µM (active) in test [2]; 10.8 µM (active) in test [3]; 3.72 µM (active) in test [4]; 4.69 µM (active) in test [5]; 17.2 µM (active) in [6]; 5.9 µM (active) in test [7]. The Potency in test [8] was 6.85 µM (active); in test [9] it was 13.2 µM (active).

As for `CCOc1ccccc1OCCNC(C)Cc1ccc(OC)c(S(N)(=O)=O)c1` (stereo unspecified), the Potency result in [1], in [2], in test [3], in test [4], in test [5] and in test [6] was “inactive” in each case. In addition, the Potency entry in test [7], in [8] and in [9] was “inactive” in each case.

Regarding `COc1cccc2c(NCc3ccccc3)nc(-n3c(N)nc4ccccc43)nc12`, the Potency is 9.35 µM (active) in test [1]; 3.72 µM (active) in test [2]; 10.8 µM (active) in test [3]; 9.35 µM (active) in test [4]; 9.35 µM (active) in test [5]; 10.9 µM (active) in [6]. For the same compound, the figures for the Potency in [7], in test [8] and in [10] were 9.35 µM (active), 9.68 µM (active) and 9.35 µM (active), respectively.

In the case of `C#Cc1cccc(Nc2ncnc3cc(OC)c(OCCCCCCC(=O)NO)cc23)c1`, the Potency in [1] was 1.48 µM (active); in test [2], 0.209 µM (active); in test [3], 0.121 µM (active); in [4], 0.0743 µM (active); in [5] it was 0.332 µM (active); in test [6], 2.17 µM (active). Further, the Potency in test [7] was 0.469 µM (active); in test [8], 0.485 µM (active); in test [9] it was 0.187 µM (active).
